Test results from PubChem BioAssay AID1159580 (chemical genetic matrix, 2015).
Screen size: about 5,500 compounds; about 2,000 (36%) were called active. Inconclusive results (about 18%) are left out. No stated cut-off is given here; in the data, active means normalized growth mostly below about 0.91 (no sharp cut-off); inconclusive means no clear call, values can overlap the other calls; inactive means mostly above about 0.92. This is one part of the list.

Assay: chemical genetic growth profiling, strain panel (AID 1159580);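 further: tested at 20 µM; growth read once vehicle control cultures reached saturation at 30 °C; 1 = growth at the plate median or of vehicle wells; lower values mean less growth of the strain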
Settings: growth OD

Measured: normalized growth

CC(=O)Oc1ccccc1C(=O)Oc1ccccc1C(=O)O
inactive: S. cerevisiae deletion strains, locus YJR075W, strain HOC1, active compounds read low 1.02 | S. cerevisiae deletion strains, locus YKL009W, strain mrt4, active compounds read low 0.981 | S. cerevisiae deletion strains, locus YKL068W, active compounds read low 0.985 | S. cerevisiae deletion strains, locus YKL085W, strain MDH1 (second series), active compounds read low 0.998 | S. cerevisiae deletion strains, locus YKL085W, strain MDH1, active compounds read low 0.998 | S. cerevisiae deletion strains, locus YKL160W, strain elf1, active compounds read low 0.999 | S. cerevisiae deletion strains, locus YKL190W, strain CNB1, active compounds read low 1 | S. cerevisiae deletion strains, locus YKR001C, strain vps1, active compounds read low 0.979 | S. cerevisiae deletion strains, locus YKR026C, strain gcn3, active compounds read low 1.01 | S. cerevisiae deletion strains, locus YKR091W, strain srl3, active compounds read low 1 | S. cerevisiae deletion strains, locus YLL001W, strain dnm1, active compounds read low 1 | S. cerevisiae deletion strains, locus YLL026W, active compounds read low 1.01 | S. cerevisiae deletion strains, locus YLL041C, strain sdh2, active compounds read low 1 | S. cerevisiae deletion strains, locus YLR027C, strain aat2, active compounds read low 1.01 | S. cerevisiae deletion strains, locus YLR039C, strain RIC1, active compounds read low 0.983 | S. cerevisiae deletion strains, locus YLR058C, strain SHM2, active compounds read low 0.995 | S. cerevisiae deletion strains, locus YLR102C, strain apc9, active compounds read low 0.976 | S. cerevisiae deletion strains, locus YLR113W, strain HOG1, active compounds read low 0.977 | S. cerevisiae deletion strains, locus YLR221C, strain rsa3, active compounds read low 0.998 | S. cerevisiae deletion strains, locus YLR258W, strain gsy2, active compounds read low 0.994 | S. cerevisiae deletion strains, locus YLR262C, strain YPT6 (second series), active compounds read low 1 | S. cerevisiae deletion strains, locus YLR262C, strain YPT6, active compounds read low 0.969 | S. cerevisiae deletion strains, locus YLR268W, strain sec22, active compounds read low 1 | S. cerevisiae deletion strains, locus YLR320W, strain mms22, active compounds read low 0.998 | S. cerevisiae deletion strains, locus YLR330W, strain CHS5, active compounds read low 0.992 | S. cerevisiae deletion strains, locus YLR342W, strain FKS1 (second series), active compounds read low 0.99 | S. cerevisiae deletion strains, locus YLR342W, strain FKS1, active compounds read low 1 | S. cerevisiae deletion strains, locus YLR357W, strain rsc2, active compounds read low 1.01 | S. cerevisiae deletion strains, locus YLR370C, strain arc18, active compounds read low 1 | S. cerevisiae deletion strains, locus YLR371W, strain rom2, active compounds read low 0.975 | S. cerevisiae deletion strains, locus YLR384C, strain iki3, active compounds read low 0.995 | S. cerevisiae deletion strains, locus YLR418C, strain cdc73, active compounds read low 0.997 | S. cerevisiae deletion strains, locus YML016C, strain PPZ1, active compounds read low 0.996 | S. cerevisiae deletion strains, locus YML032C, strain rad52, active compounds read low 0.983 | S. cerevisiae deletion strains, locus YML120C, strain ndi1, active compounds read low 1.01 | S. cerevisiae deletion strains, locus YML124C, strain tub3, active compounds read low 0.992 | S. cerevisiae deletion strains, locus YMR058W, strain fet3, active compounds read low 1.01 | S. cerevisiae deletion strains, locus YMR078C, strain ctf18, active compounds read low 0.984 | S. cerevisiae deletion strains, locus YMR125W, strain sto1, active compounds read low 0.986 | S. cerevisiae deletion strains, locus YMR129W, active compounds read low 0.997 | S. cerevisiae deletion strains, locus YMR205C, strain PFK2, active compounds read low 0.998 | S. cerevisiae deletion strains, locus YMR223W, strain ubp8, active compounds read low 0.969 | S. cerevisiae deletion strains, locus YMR231W, strain pep5, active compounds read low 0.996 | S. cerevisiae deletion strains, locus YMR263W, strain SAP30, active compounds read low 1.01 | S. cerevisiae deletion strains, locus YMR307W, strain GAS1, active compounds read low 0.995 | S. cerevisiae deletion strains, locus YNL067W, strain RPL9B, active compounds read low 1.01 | S. cerevisiae deletion strains, locus YNL071W, strain lat1, active compounds read low 1.01 | S. cerevisiae deletion strains, locus YNL128W, strain TEP1, active compounds read low 1 | S. cerevisiae deletion strains, locus YNL153C, strain GIM3, active compounds read low 1.01 | S. cerevisiae deletion strains, locus YNL183C, strain NPR1, active compounds read low 0.921 | S. cerevisiae deletion strains, locus YNL209W, strain ssb2, active compounds read low 1.01 | S. cerevisiae deletion strains, locus YNL233W, strain BNI4, active compounds read low 0.999 | S. cerevisiae deletion strains, locus YNL248C, strain rpa49, active compounds read low 0.925 | S. cerevisiae deletion strains, locus YNL250W, strain rad50, active compounds read low 0.974 | S. cerevisiae deletion strains, locus YNL271C, strain bni1, active compounds read low 0.971 | S. cerevisiae deletion strains, locus YNL298W, strain CLA4, active compounds read low 0.979 | S. cerevisiae deletion strains, locus YNL307C, strain MCK1, active compounds read low 0.983 | S. cerevisiae deletion strains, locus YNL322C, strain KRE1 (second series), active compounds read low 0.998 | S. cerevisiae deletion strains, locus YNL322C, strain KRE1, active compounds read low 1 | S. cerevisiae deletion strains, locus YNR049C, strain mso1, active compounds read low 1.01 | S. cerevisiae deletion strains, locus YNR052C, strain pop2, active compounds read low 0.975 | S. cerevisiae deletion strains, locus YOL006C, strain TOP1, active compounds read low 1 | S. cerevisiae deletion strains, locus YOL012C, strain htz1 0.794 | S. cerevisiae deletion strains, locus YOL147C, strain pex11, active compounds read low 0.991 | S. cerevisiae deletion strains, locus YOR001W, strain rrp6, active compounds read low 0.972 | S. cerevisiae deletion strains, locus YOR061W, strain CKA2, active compounds read low 0.995 | S. cerevisiae deletion strains, locus YOR069W, strain VPS5, active compounds read low 0.992 | S. cerevisiae deletion strains, locus YOR070C, strain gyp1, active compounds read low 1.02 | S. cerevisiae deletion strains, locus YOR080W, strain dia2, active compounds read low 1 | S. cerevisiae deletion strains, locus YOR083W, strain WHI5, active compounds read low 1.01 | S. cerevisiae deletion strains, locus YOR106W, strain vam3, active compounds read low 1.01 | S. cerevisiae deletion strains, locus YOR136W, strain idh2, active compounds read low 0.978 | S. cerevisiae deletion strains, locus YOR144C, strain elg1, active compounds read low 0.991 | S. cerevisiae deletion strains, locus YOR184W, strain ser1, active compounds read low 0.971 | S. cerevisiae deletion strains, locus YOR231W, strain MKK1, active compounds read low 0.992 | S. cerevisiae deletion strains, locus YOR265W, strain rbl2, active compounds read low 1.03 | S. cerevisiae deletion strains, locus YOR270C, strain vph1, active compounds read low 1.01 | S. cerevisiae deletion strains, locus YOR290C, strain snf2, active compounds read low 0.974 | S. cerevisiae deletion strains, locus YOR316C, strain cot1, active compounds read low 0.978 | S. cerevisiae deletion strains, locus YPL051W, strain arl3, active compounds read low 1.03 | S. cerevisiae deletion strains, locus YPL055C, strain LGE1, active compounds read low 1.02 | S. cerevisiae deletion strains, locus YPL078C, strain atp4, active compounds read low 0.998 | S. cerevisiae deletion strains, locus YPL106C, strain sse1, active compounds read low 0.993 | S. cerevisiae deletion strains, locus YPL240C, strain hsp82, active compounds read low 1.01 | S. cerevisiae deletion strains, locus YPL241C, strain CIN2, active compounds read low 0.965 | S. cerevisiae deletion strains, locus YPL256C, strain CLN2, active compounds read low 0.992 | S. cerevisiae deletion strains, locus YPR119W, strain clb2, active compounds read low 0.991 | S. cerevisiae deletion strains, locus YPR141C, strain kar3, active compounds read low 0.975 | S. cerevisiae deletion strains, locus YPR163C, strain tif3, active compounds read low 0.987 | S. cerevisiae deletion strains, locus YPR167C, strain met16, active compounds read low 0.988 | S. cerevisiae deletion strains, strain wtn01, active compounds read low 0.998 | S. cerevisiae strains, strain wild type, active compounds read low 0.998
